{"source": "PubChem BioAssay (EPA / NIEHS)", "note": "Inconclusive results are not listed. The source made the active and inactive calls. The calls were made as follows: active = hit-call score of the fitted dose curve at least 0.9, where 1 is the maximum; inconclusive = response in the unintended direction; inactive = score below 0.9."}
{"target": "rat Neurokinin-1 Receptor (NK1), Tacr1 (gene 24807) (UniProt P14600)", "sequence (P14600 whole entry, looked up)": "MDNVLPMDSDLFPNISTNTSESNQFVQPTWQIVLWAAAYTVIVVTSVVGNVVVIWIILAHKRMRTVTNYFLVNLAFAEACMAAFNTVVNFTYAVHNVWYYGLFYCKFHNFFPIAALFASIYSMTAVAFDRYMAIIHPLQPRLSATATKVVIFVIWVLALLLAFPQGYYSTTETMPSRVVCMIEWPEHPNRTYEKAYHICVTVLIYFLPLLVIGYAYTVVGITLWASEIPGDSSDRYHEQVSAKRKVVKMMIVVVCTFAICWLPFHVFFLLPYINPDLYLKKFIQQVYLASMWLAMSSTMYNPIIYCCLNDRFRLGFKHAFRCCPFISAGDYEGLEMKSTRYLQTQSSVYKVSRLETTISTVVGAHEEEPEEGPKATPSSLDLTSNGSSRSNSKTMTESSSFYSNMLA", "assay": "NVS_GPCR_rNK1: NovaScreen (NVS) G Protein-Coupled Receptor Assay for rat Neurokinin-1 Receptor (NK1) (AID 2283309)", "summary_of_the_method": "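Rat submaxillary gland membranes; radioligand displacement read by filter-based scintillation counting after 1 h. Primary screen in duplicate at 25 uM; actives retested in concentration series; loss of binding fitted versus DMSO.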"}
{"smiles": "Cc1cc(C)nc(Nc2ccccc2)n1", "outcome": "inactive"}
{"smiles": "CCNP(=S)(OC)O/C(C)=C/C(=O)OC(C)C", "note": "(stereo not drawn)", "outcome": "inactive"}
{"smiles": "Cn1c(-c2ccccc2)cc(-c2ccccc2)[n+]1C", "outcome": "inactive"}
